The campaign covered roughly 10,000 compounds. About 320 (3.2%) were called active. Many of the other results were omitted from the sample, so actives are more common in it than they were. Unmarked numbers belong to inactive results. No stated cut-off is given here; in the data, active means CPE inhibition mostly above about 9.1% (no sharp cut-off); inactive means mostly below about 7.2%.
Assay: Dengue virus cytopathic effect inhibitors, cell-based, CPE readout, HTS (AID 540333)
Settings: Dengue virus CPE inhibition in host cells, at 20 µM; hits give high values

| Structure (SMILES) | CPE inhibition |
| --- | --- |
| Cc1ccccc1-n1c(C)nnc1SCC(=O)NC1CCCc2ccccc21 (stereo unspecified) | 0.065% |
| CC(=O)Nc1ccc(Sc2ncnc3scc(-c4ccccc4)c23)cc1 | 2.31% |
| Cc1nn(-c2ccccc2)c(N2CCCC2)c1/C=N/NC(=O)c1cc(-c2ccccc2)nc2ccccc12 | 2.99% |
| O=C(NC1CCCC1)C(c1ccncc1)N(Cc1ccccc1)C(=O)c1ccc(-c2ccccc2)[nH]1 (stereo unspecified) | 3.1% |
| COc1ccc(/C=C/c2nnc(NC(=O)CSc3ccc(Cl)cc3)s2)cc1 | 12.2% (active) |
| Cc1ccsc1-c1n[nH]c(=S)n1CC(C)C | inactive |
| O=C1COc2cc(ccc2[N+](=O)[O-])Oc2ccc(cc2Cl)C(=O)CCCCO1 | inactive |
| CCCc1nc2c(c(=O)c3ccccc3n2C)c(=O)n1-c1ccc(F)cc1 | 1.89% |
| Cc1ccc(C)c(NC(=O)CSc2nnc(-c3n[nH]c4ccccc34)o2)c1 | 0.235% |
| CCN(Cc1ccccc1)c1ccc(/C=N/NC(=S)NC(C)C)cc1 | 30.1% (active) |
| O=c1c2ccccc2sc2ccc(Cl)cc12 | 0.48% |
| COC(=O)c1ccccc1NC(=O)C1CCCO1 (stereo unspecified) | 3.31% |
| N#Cc1c(NC(=S)NC(=O)c2ccccc2)sc2c1CCCC2 | 1.09% |
| CCCCN(C)C(=S)Nc1ccc(Oc2ccccc2)cc1 | 3.21% |
| Cc1ccc(-n2c(SCC(=O)Nc3cccc(S(N)(=O)=O)c3)nc3ccccc32)cc1 | 10.4% |
| O=C(/C=C/c1ccc(Cl)cc1Cl)N(Cc1ccc(Cl)cc1)C1CCS(=O)(=O)C1 (stereo unspecified) | 29.6% (active) |
| Cc1ccc(N2C(=O)[C@@H]3C(C(=O)C(c4ccccc4)c4ccccc4)=NN[C@@H]3C2=O)cc1 | 0.425% |
| O=C(Cc1ccc(Br)cc1)N1CCN(c2ccccn2)CC1 | inactive |
| CCOC(=O)c1ccc(-n2c(C)ccc2C)cc1 | 0.33% |
| O=C(OC(C(=O)Nc1cccc(C(F)(F)F)c1)c1ccccc1)C1CCCCC1 (stereo unspecified) | 21.9% (active) |
| Cn1cc([N+](=O)[O-])c(C(=O)N/N=C/c2ccc([N+](=O)[O-])cc2)n1 | 0.11% |
| O=[N+]([O-])c1cccc(C(=S)N2CCN(c3ccccc3)CC2)c1 | 0.055% |
| Cn1c(C=O)c(C#CC(C)(C)O)c2ccccc21 | 4.96% |
| Fc1cccc2sc(Nc3nc4ccccc4s3)nc12 | 0.65% |

| Structure (SMILES) | CPE inhibition |
| --- | --- |
| NS(=O)(=O)c1cccc(NC(=O)CSc2ncc(C(F)(F)F)cc2Cl)c1 | 3.56% |
| COC(=O)c1c(NC(=O)COC(=O)[C@@H](NS(=O)(=O)c2ccccc2)C(C)C)sc2c1CCC2 | 24% (active) |
| CCOC(=O)C1=C(C)N(Cc2ccccc2)C(=O)NC1c1ccccc1OS(=O)(=O)c1ccccc1[N+](=O)[O-] (stereo unspecified) | 14.2% (active) |
| COc1cccc(NCc2ccc([N+](=O)[O-])s2)c1 | inactive |
| CCCCCCCNC(=O)C1(CC2CC(c3ccccc3)=NO2)CCN(C(=O)OC(C)(C)C)CC1 (stereo unspecified) | 14.1% (active) |
| O=C(Cc1ccccc1)Nc1cc(Cl)ccc1Sc1ccccc1 | 0.52% |
| CCc1ccc(-c2nc(NC(=O)c3ccc(OCC(=O)Nc4ccc(F)cc4)c(OC)c3)sc2C)cc1 | 0.375% |
| CC(C)=NOC(=O)c1ccc(-c2ccccc2)cc1 | 0.26% |
| Cc1ccc(-n2c(=S)[nH]c3nc4c(cc3c2=O)COC(C)(C)C4)cc1 | inactive |
| COc1ccc(OCC(=O)N2c3ccccc3CCc3ccccc32)cc1 | inactive |
| S=C(NCCc1ccccc1)NC1CC1 | inactive |
| CCOc1ccc(N2C(=O)/C(=C/c3ccco3)N(C)C2=S)cc1 | 3.13% |
| CN(Cc1cccc(Cl)c1Cl)C(=O)c1ccc(NC(=O)CC#N)cc1 | inactive |
| CCN(Cc1ccccc1)c1ccc(/C=N/NS(=O)(=O)c2ccc(C)c([N+](=O)[O-])c2)cc1 | 0.46% |
| O=C1N(c2ccccc2)C(c2ccc(Cl)cc2)N2CCCN12 (stereo unspecified) | 0.355% |
| CCOC(=O)[C@H]1[C@H]2COc3ccccc3[C@@H]2N2C(=O)c3cc(Cl)ccc3NC(=O)[C@@]12C | 4.61% |
| CCn1ncc(/C=C/C(=O)C2CC2)c1C | 2.21% |
| COc1ccc(C2=NN(C(=O)CSc3nc4ccccc4s3)C(c3ccc(OC)cc3)C2)cc1 (stereo unspecified) | 2.96% |
| CC(C)(C)[C@H]1C=C(C(=O)NCc2ccccc2)O[C@@H](OCCCCO)C1 | 0.655% |
| CCOC(=O)N1CCC(N2Cc3cccc(C(=O)N4CC(C)CC(C)C4)c3C2=O)CC1 (stereo unspecified) | inactive |
| CC(C)(C)[C@@H]1CCC(=O)N(CC[C@H](Sc2ccccc2)c2ccccc2)CC1 | 1.54% |
| Cc1ccc(C)c(N(CC(=O)Nc2ccccc2C(=O)NCc2ccco2)S(=O)(=O)c2ccccc2)c1 | 0.06% |
| CN(C)c1ccc(/C=N/NC(=S)NCc2ccco2)cc1 | 0.335% |
| COCCNC(=S)N/N=C(\C)c1ccccc1OC | 0.125% |

| Structure (SMILES) | CPE inhibition |
| --- | --- |
| Cc1ccc(/C=C2\SC(=S)N(CCC(=O)NNS(=O)(=O)c3ccc(C)cc3)C2=O)cc1 | 0.18% |
| CC/C(=N\NC(=O)C(N)=O)c1ccccc1O | inactive |
| COc1cccc(OCCOCCOc2ccc(C)cc2[N+](=O)[O-])c1 | inactive |
| COc1cc(NC(=O)CN2C(=O)C(c3ccccc3)=NC23CCCCCC3)cc(OC)c1 | 14% (active) |
| CCOC(=O)C(=CNc1cc(C)ccn1)C(=O)OCC | inactive |
| CC(=O)N1CCN(CC(=O)Nc2ccccc2Sc2ccccc2)CC1 | 0.615% |
| C[C@@H](NC(=O)c1nc[nH]c1C(=O)OCc1ccccc1)c1ccccc1 | 0.97% |
| Cc1ccc(C2(CCN)CCOC(C(C)C)C2)cc1 (stereo unspecified) | 7.74% (active) |
| O=C(CN1CCN(Cc2ccccc2)CC1)Nc1ccc(S(=O)(=O)N2CCOCC2)cc1 | inactive |
| O=C(N/N=C/c1ccc(Sc2nc3ccccc3[nH]2)o1)c1ccncc1 | 1.17% |
| Cc1ccc(Nc2ccc(C(=O)NCCc3ccccc3)cn2)cc1 | 0.525% |
| Nc1c(C(=O)c2ccc(Cl)cc2)sc2nc3c(cc12)CCC3 | 7.59% |
| CCNC(=O)/C(C#N)=C/c1c(N2CCN(Cc3ccc4c(c3)OCO4)CC2)nc2c(C)cccn2c1=O | inactive |
| Cc1ccc(NNC(=O)C(O)(c2cccc(C(F)(F)F)c2)c2cccc(C(F)(F)F)c2)cc1 | 7.56% |
| COc1ccc(NC(=O)COC(=O)CNS(=O)(=O)c2ccc(F)c(F)c2F)cc1OC | inactive |
| COc1ccc2c(c1)C(=O)N1[C@H]3c4cc(OC)ccc4OC[C@@H]3[C@H](c3ccccc3)[C@]1(C)C(=O)N2 | 7.37% |
| Cc1ccccc1C(=O)Nc1c2c(nc3ccccc13)CCCC2 | inactive |
| CCO[C@H]1OC(C(N)=O)=C[C@@H](C(C)(C)C)[C@@H]1CCCO | inactive |
| COc1ccc2c(c1)C(=O)N1[C@H]3c4cc(C)ccc4OC[C@@H]3[C@H](c3ccccc3)[C@]1(C)C(=O)N2 | 14.5% (active) |
| Cc1ccc(NC(=O)c2cc3c(s2)CCCC3)cc1S(=O)(=O)Nc1ccccc1Cl | 1.93% |
| Cc1nn(-c2ccccc2)c(C)c1/C=N/NC(=O)CSc1nnc(SCc2cccc3ccccc23)s1 | 4.67% |
| CCOC(=O)c1c(NC(=O)C2(C)Cc3ccccc3C(=O)O2)sc2c1CCCC2 (stereo unspecified) | 4.8% |
| O=C(COC(=O)c1ccccc1-c1nc2ccccc2s1)NC1CCS(=O)(=O)C1 (stereo unspecified) | inactive |
| Cc1cccc(-n2c(Cc3ccccc3)nnc2SCc2ccc([N+](=O)[O-])cc2)c1 | 14.3% (active) |

| Structure (SMILES) | CPE inhibition |
| --- | --- |
| CCc1ccc(OCC(=O)N2c3ccccc3CCc3ccccc32)cc1 | 14.2% (active) |
| COC(=O)c1c(NC(=O)CN2C(=O)NC(CCc3ccccc3)C2=O)sc2c1CCCCC2 (stereo unspecified) | 25.6% (active) |
| CCN(CC)S(=O)(=O)c1ccc2oc(C(=O)N3CCc4ccccc4C3)c(C)c2c1 | 0.865% |
| CCOC(=O)c1c(C)[nH]c(C(=O)COC(=O)[C@H](C)NC(=O)c2ccccc2Cl)c1C | 0.24% |
| CC(C)(C)NC(=O)c1ccc2c(c1)C1C3CCC(C3)C1C(c1ccccc1)N2 (stereo unspecified) | 15.9% (active) |
| COc1cccc(-c2c(-c3cc(OC)cc(OC)c3)n(C)c3ccc(-c4cccc5[nH]ccc45)cc23)c1 | 4.01% |
| COC(=O)N(NC(=O)C(O)(c1ccccc1)c1ccccc1)c1ccccc1 | 1.2% |
| CC1CC(=O)N(c2ccc(NCc3ccc(Cl)cc3)c([N+](=O)[O-])c2)C1=O (stereo unspecified) | 0.275% |
| CCCCNC(=O)c1onc(CSc2cccc(OC)c2)c1C(=O)NCCCC | 20.1% (active) |
| Cn1c2ccccc2c(=O)c2c(=O)n(C3CCCCC3)c(-c3ccco3)nc21 | 10.4% |
| CC(NC(=S)N1CCOCC1)c1ccccc1 (stereo unspecified) | inactive |
| COC(=O)c1sc2nc(C)cc(-c3ccccc3)c2c1N | inactive |
| Cc1ccc(-c2csc3nc(SCC(=O)N(C)C)n(Cc4ccccc4)c(=O)c23)cc1 | 21.1% (active) |
| C=CCn1c(SCc2ccc(C(=O)Nc3nccs3)cc2)nnc1-c1ccc(C)c(Cl)c1 | 0.44% |
| O=C1[C@@H]2[C@@H]3C[C@@H]([C@H]4ON=C(c5ccc(Cl)cc5)[C@@H]34)[C@@H]2C(=O)N1c1ccc2c(c1)OCO2 | inactive |
| CCOC(=O)c1c(NC(=S)Nc2ccc(OC)cc2)sc2c1CCC2 | inactive |
| COc1cc(SC)ccc1C(=O)NCCc1ccccc1 | 0.785% |
| CC(OC(=O)/C=C/c1ccco1)C(=O)Nc1cccc([N+](=O)[O-])c1 (stereo unspecified) | 0.7% |
| CC(C)c1ccc(NC(=O)COc2ccc(F)cc2C(=O)c2cnn(-c3ccccc3)c2)cc1 | 1.51% |
| Cc1ccc(-n2c(SCC(=O)Nc3ncc(Cl)cc3Cl)nc3ccccc32)cc1 | 14.9% (active) |
| COC(=O)c1ccccc1NC(=S)N(Cc1ccc2c(c1)OCO2)Cc1cc2cc(OC)ccc2[nH]c1=O | 3.25% |
| CCC(=O)N/N=C(\C)CC(=O)Nc1ccc(Cl)cc1 | 0.01% |
| Cc1ccc(-c2csc3nc(SCC(N)=O)n(Cc4ccccc4)c(=O)c23)cc1 | 12% (active) |
| COc1ccc(-n2c(CNc3ccc(C)cc3)nnc2SCc2ccccc2)cc1 | 13.1% (active) |

— PubChem BioAssay AID540333 (Southern Research Specialized Biocontainment Screening …, 2011)
